Hit rate of the full screen: of about 1,900 compounds, fewer than 10 were called active. Roughly 6% stayed inconclusive and do not appear here.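 Rule for the calls: active = Wild-type ribosome reporter drop at least double the humanized mutant ribosome reporter drop, growth loss under a set limit; inconclusive = no clear call, values can overlap the other calls; inactive = the rest.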 The list is a sample of the results.
Assay: growth inhibition of wild-type GFP E. coli, dose response, H69 mutant RFP, cherry-pick (AID 977621);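 note: wild-type GFP and H69 mutant RFP strains grown together 50/50 in each well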
Settings: E. coli wild-type GFP strain growth, fluorescence, 24 h; series mostly up to 50 µM

outcome, inactive:
O=C(Nc1cccc(Cl)c1)N1C[C@@H]2[C@H](c3ccccc31)[C@H](CO)N2Cc1ccncc1, CNC(=O)c1ccsc1NC(=O)c1ccc(S(=O)(=O)N2CCc3ccccc32)cc1, Cc1ccccc1S(=O)(=O)NC(=O)C1(C)CCN1C(=O)C1(c2ccc(Cl)cc2)CC1 (configuration not stated), CCc1c(N=O)c(-c2ccccc2)n(O)[n+]1[O-], CCc1cc2cc(OC)ccc2nc1SCC(=O)Nc1cc(OC)c(OC)cc1C(=O)O, CC1CCCC(NC(=O)COC(=O)[C@@H]2CC(O)CN2S(=O)(=O)c2ccc3c(c2)OCCO3)C1C (some centres not stated), Cn1cc(CCC(=O)NCc2ccc3c(c2)OCO3)c2ccccc21, C[C@@H](Nc1nc(-c2ccccc2)nc2c1oc1ccccc12)C(=O)O, CC(=O)Nc1ccc(CNc2nc(NCCN(C)C)nc3cc(-c4ccccc4)sc23)cc1, Fc1cccc(Cl)c1CSc1ccc(-c2ccco2)nn1, Cc1ccc(C(=O)NCC(=O)OCC(=O)Nc2cccc(S(=O)(=O)N3CCCC3)c2)cc1C, Cc1cc(C)cc(NC(=O)c2cccc(NC(=O)C3C4CC5OC(=O)C3C5C4)c2)c1 (configuration not stated), Cc1ccc(OCCCC(=O)NC(C)c2ccccc2)c(C)c1 (configuration not stated), Cc1nn(C(C)(C)C)c(OC(=O)CC(C)C)c1S(=O)(=O)c1ccccc1, O=C(NCCc1csc(-c2ccccc2)n1)c1ccccc1F, Cc1cccc(NC(=O)c2nc(S(=O)(=O)Cc3ccccc3)ncc2Cl)c1, Cc1ccc(-c2c[n+](CC(=O)Nc3ccccc3)c3n2CCC3)cc1, COc1ccc(C(C)=O)cc1COc1ccc(Cl)c(C)c1, COc1cccc(S(=O)(=O)N2CCCCN3[C@H](C2)[C@H](c2ccc(C#CC(C)C)cc2)[C@@H]3CO)c1, COc1ccc2c(c1)c1ncn(Cc3ccccn3)c(=O)c1n2C, O=C(Nc1nnc(Cc2ccc(Cl)cc2)s1)c1ccncc1, Cc1ccc2c(N)c(C(=O)c3ccccc3)sc2n1, Cc1onc(-c2ccccc2Cl)c1C(=O)OCC(=O)c1ccccc1, COc1ccc(CN(C)C[C@H]2Oc3ccc(NS(=O)(=O)c4ccc(Cl)cc4)cc3CC(=O)N([C@@H](C)CO)C[C@H]2C)cc1, Cc1ccc(F)c(NC(=O)CCOc2ccccc2C)c1, COc1ccccc1N1CCN(Cc2ccc(OC)c3ccccc23)CC1, CC1CCCN(c2ccc(C(=O)NCCc3ccccc3)cn2)C1 (configuration not stated), COc1ccc(C2=NN(C(=O)c3cccnc3)C(c3ccccc3)C2)cc1 (configuration not stated), Cc1ncoc1C(=O)NCCC(c1ccccc1)c1ccccc1, OCCN(Cc1ccccc1)Cc1ccc(Cl)cc1, Cc1ccccc1-n1nnnc1SCCCC(=O)c1ccc(F)cc1, CCN(CC)C(=O)c1sc2nc(-c3ccccc3)ccc2c1N, CCn1c(NC(=O)c2nn(C)cc2Br)nc2ccccc21, Cc1ccc(S(=O)(=O)N2CC(=O)Nc3ccccc32)cc1C, COC(=O)c1cc(C)sc1NC(=O)CC1Nc2ccccc2NC1=O (configuration not stated), O=C(NCCc1ccccc1)c1cccc(NC(=O)c2ccccc2)c1, C[C@@H]1CN([C@@H](C)CO)C(=O)c2cc(NS(=O)(=O)c3ccccc3)ccc2O[C@@H]1CN(C)Cc1ccc(C(=O)Nc2ccccc2N)cc1

— PubChem BioAssay AID977621 (Broad Institute, 2014)
